Results on 12 compounds are retold here after PubChem BioAssay.

The source made the active and inactive calls. Unless noted, the rule behind the calls is not given here.

Assay [1] in a line: resazurin metabolic signal in HepG2 cells – cell-based, resazurin fluorescence, 24 h, PK04 Diversity Set, profiling panel (AID 1172). Note: test concentration not given here. Conditions: HepG2 viability, higher = more signal. On the technique in general: Alamar Blue is a resazurin reagent that responds to reducing activity.
Assay [2] in a line: budding yeast growth changes without added modifier – OD600, strain BY4716, 24 h, basal condition, primary screen (AID 1173). Conditions: S. cerevisiae BY4716 growth, OD600, 24 h; higher = more signal, called active from +8 up or from −8 down.
Assay [3] can be described thus: viability profiling in MM1S myeloma cells – cell-based, resazurin fluorescence, basal, 24 h, PK04 Diversity Set, profiling panel (AID 1174).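 Note: MM1S multiple myeloma cell line; test concentration not given here.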 The following applies: higher = more signal, called active from +8 up or from −8 down.
Assay [4] addresses Dihydroorotate dehydrogenase (quinone), mitochondrial (Plasmodium falciparum (isolate 3D7)) (UniProt Q08210). The assay can be described thus: inhibition of P. falciparum DHODH – biochemical, C-terminal His tag, absorbance 600 nm, primary screen (AID 1175).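 Note: recombinant parasite enzyme with a five histidine tag at its C terminus; test concentration not given here.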 The following applies: PfDHODH enzyme, DCIP absorbance 600 nm; higher = more signal, called active from +8 up or from −8 down.

A short description of assay [5]: inhibition of PAO1 biofilm formation – strain PAO1, LB-PBS medium, absorbance 600 nm, primary screen (AID 1176). Note: test concentration not given here. The following applies: P. aeruginosa PAO1 growth/biofilm, A600, 12 h; higher = more signal.
Assay [6] can be described thus: growth modulation of vineyard yeast isolate – strain RM11-1a, OD600, basal, 24 h, primary screen (AID 1177).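 Note: cultures grown under basal conditions with no added stressor; test concentration not given here.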 The following applies: S. cerevisiae RM11-1a growth, OD600, 24 h; higher = more signal, called active from +8 up or from −8 down.
Assay [7] can be described thus: growth of efflux-deficient E. coli DRC39 – strain DRC39, OD650, 24 h, E. coli filamentation inducers, primary screen (AID 1178).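 Note: growth measured as culture turbidity by optical density at 650 nm; test concentration not given here.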 Conditions: E. coli DRC39 acrAB, higher = more signal, called active from +8 up or from −8 down.
The nature of assay [8]: growth of efflux-deficient E. coli DRC39 – strain DRC39, OD650, 48 h, E. coli filamentation inducers, primary screen (AID 1179).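 Note: screen aims at cell division blockers that make cells filament.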 The following applies: E. coli DRC39 delta-acrAB growth, higher = more signal, called active from +8 up or from −8 down.
Assay [9] is described as follows: viability profiling in RPMI8226 myeloma cells – cell-based, resazurin fluorescence, basal, 24 h, PK04 Diversity Set, profiling panel (AID 1180).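 Note: RPMI8826 multiple myeloma cell line at 5000 cells per well; test concentration not given here.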 Conditions: higher = more signal.
Assay [10] has as its target E3 ubiquitin-protein ligase XIAP (Homo sapiens) (UniProt P98170). As to the kind of experiment: small molecules binding XIAP protein – biophysical, small-molecule microarray, fluorescence 635 nm, primary screen (AID 1181).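 Note: score merges 667 nm emission and signal to noise over triplicate slides.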 Conditions: higher = more signal.

Sequence of E3 ubiquitin-protein ligase XIAP (Homo sapiens) (P98170 whole entry, looked up): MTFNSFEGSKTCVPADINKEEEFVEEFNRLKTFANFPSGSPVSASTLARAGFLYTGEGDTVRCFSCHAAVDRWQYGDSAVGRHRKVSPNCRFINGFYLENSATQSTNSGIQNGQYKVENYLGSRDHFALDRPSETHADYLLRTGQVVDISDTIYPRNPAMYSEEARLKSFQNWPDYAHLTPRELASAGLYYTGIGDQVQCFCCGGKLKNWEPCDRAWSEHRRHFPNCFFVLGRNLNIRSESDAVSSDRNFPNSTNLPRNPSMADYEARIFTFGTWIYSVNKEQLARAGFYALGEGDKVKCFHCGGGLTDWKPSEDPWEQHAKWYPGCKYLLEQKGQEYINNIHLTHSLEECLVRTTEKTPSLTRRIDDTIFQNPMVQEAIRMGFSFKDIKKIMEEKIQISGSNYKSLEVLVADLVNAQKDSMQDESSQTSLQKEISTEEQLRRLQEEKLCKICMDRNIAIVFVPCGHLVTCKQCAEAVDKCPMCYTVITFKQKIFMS
Sequence of Dihydroorotate dehydrogenase (quinone), mitochondrial (Plasmodium falciparum (isolate 3D7)) (Q08210 whole entry, looked up): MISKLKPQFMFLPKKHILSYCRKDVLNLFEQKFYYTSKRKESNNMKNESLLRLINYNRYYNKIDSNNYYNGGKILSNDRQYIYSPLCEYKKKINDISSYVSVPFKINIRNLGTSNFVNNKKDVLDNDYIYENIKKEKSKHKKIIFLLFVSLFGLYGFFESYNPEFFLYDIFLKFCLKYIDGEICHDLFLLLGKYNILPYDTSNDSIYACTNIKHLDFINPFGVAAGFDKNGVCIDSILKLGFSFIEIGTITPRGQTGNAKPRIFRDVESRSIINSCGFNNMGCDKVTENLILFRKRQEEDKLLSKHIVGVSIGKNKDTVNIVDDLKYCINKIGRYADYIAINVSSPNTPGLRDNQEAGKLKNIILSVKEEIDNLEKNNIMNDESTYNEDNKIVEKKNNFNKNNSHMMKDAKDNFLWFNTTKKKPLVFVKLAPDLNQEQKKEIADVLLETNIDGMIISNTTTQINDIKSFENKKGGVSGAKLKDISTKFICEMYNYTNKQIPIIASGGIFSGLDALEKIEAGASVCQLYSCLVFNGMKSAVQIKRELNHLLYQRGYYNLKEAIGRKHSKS

For the compound `CCOC(=O)[C@H](CC(C)C)NC(=O)CCC1CC(OC(=O)NCc2ccc3c(c2)OCO3)CC2(CCCC(COC(=O)NCCOc3ccccc3)O2)O1` (stereo not given in full), the z-score in assay [1] was -0.167; in assay [2], 0.592 (inactive); in assay [3], 0.691 (inactive); in assay [5], -0.564 (inactive); in assay [6] it was 1.21 (inactive); in assay [7], -0.0466 (inactive). Further, the z-score is -0.875 (inactive) in assay [8] and 0.632 in assay [9]. For the same compound, the composite z-score in assay [4] was 0.0657 (inactive); in assay [10] it was 0.154.

Regarding `CC(C)[C@H](NC(=O)OC(C)(C)C)[C@@H](O)CC(=O)C(C)(C)C`, the z-score was 0.365 in [1]; 0.289 (inactive) in assay [2]; -0.809 (inactive) in assay [3]; 0.593 (inactive) in [5]; 0.942 (inactive) in assay [6]; 0.599 (inactive) in assay [7]. The z-score in assay [8] was 0.311 (inactive); in assay [9] it was -0.816. Besides, the figures for the composite z-score in [4] and in [10] were 0.525 (inactive) and -0.111, respectively.

In the case of `CC(C)=NOC(C)CN1CCCCc2nc(C)c(C)cc21` (stereo not given), the z-score was -0.724 in [1]; 0.0416 (inactive) in assay [2]; -0.408 (inactive) in [3]; 0.547 (inactive) in assay [5]; 0.113 (inactive) in assay [6]; 0.668 (inactive) in assay [7]. In addition, the z-score in assay [8] was -0.562 (inactive); in [9], -0.491. Besides, the values for the composite z-score in assay [4] and in assay [10] were -0.241 (inactive) and 0.111, respectively.

For `CC(=O)OC[C@H]1O[C@H](CC=NOC(C)CN2CCCCc3nc(C)c(C)cc32)C=C[C@@H]1OC(C)=O` (stereo not given in full), the z-score in [1] is 0.351; in assay [2] it was 0.515 (inactive); in [3], 0.535 (inactive); in [5] it was -0.266 (inactive); in assay [6] it was 0.575 (inactive); in [7], 0.132 (inactive). The z-score in assay [8] is -0.269 (inactive); in assay [9] it was 0.46. The composite z-score was -0.582 (inactive) in assay [4] and 0.23 in assay [10].

Consider `CO[C@@H]1COC(=O)[C@H](COCc2ccccc2)NC(=O)CC=C[C@@H](C)[C@H](OC)COC(=O)[C@@H](C)NC(=O)CC=C[C@H]1C`, for which the z-score in assay [1] was 0.532; in assay [2], -1.01 (inactive); in assay [3], -2.05 (inactive); in [5] it was -0.908 (inactive); in [6], 0.496 (inactive); in [7], 1.4 (inactive). The z-score was 0.287 (inactive) in [8] and -0.795 in assay [9]. Besides, the composite z-score was 0.262 (inactive) in [4] and -0.0939 in assay [10].

Consider `COc1ccc(OC[C@H]2CN3[C@@H](CC[C@@H](C)[C@@H]3c3ccc(Br)cc3)C(=O)O2)cc1`, for which the z-score in [1] was -0.699; in assay [2], -1.63 (inactive); in [3] it was 0.649 (inactive); in [5], -1.52 (inactive); in assay [6] it was -0.13 (inactive); in assay [7], -1.87 (inactive). For the same compound, the z-score in [8] is -1.35 (inactive); in assay [9], -0.134. The composite z-score in assay [4] was 0.217 (inactive); in assay [10], -0.129.

As for `CC(C)CON=C1C[C@@H](O)[C@@H](O)[C@@H]2[C@@H]3C(=O)N(c4ccc(F)cc4F)C(=O)[C@@H]3CC[C@@H]12`, the z-score in assay [1] is 0.372; in assay [2], -1.98 (inactive); in assay [3], 0.88 (inactive); in assay [5], -0.27 (inactive); in assay [6], -1.22 (inactive); in assay [7], 1.01 (inactive). In addition, the z-score in assay [8] is 0.15 (inactive); in assay [9] it was -0.226. The composite z-score in assay [4] is -2.1 (inactive); in [10], -0.0296.

As for `C#CCCCON=C1[C@H]2CCn3c(=O)n([C@@H](CC)c4ccccc4)c(=O)n3[C@H]2[C@H](O)[C@@H]2O[C@H]12`, the z-score in assay [1] is -0.14; in assay [2], -0.971 (inactive); in assay [3], -0.813 (inactive); in assay [5], -0.531 (inactive); in [6], -0.771 (inactive); in [7], -0.529 (inactive). Also, the figures for the z-score in [8] and in assay [9] were -0.567 (inactive) and -0.751, respectively. Further, the composite z-score was 0.147 (inactive) in assay [4] and -0.181 in assay [10].

With `C[C@@H]1CC[C@H]2C(=O)O[C@@H](CN=[N+]=[N-])CN2[C@H]1c1ccc(Br)cc1`, the z-score is -0.607 in assay [1]; -3.55 (inactive) in assay [2]; -0.74 (inactive) in assay [3]; -0.446 (inactive) in assay [5]; 4.32 (inactive) in assay [6]; 0.31 (inactive) in assay [7]. Also, the z-score in assay [8] is -1.66 (inactive); in [9], -4.06. The composite z-score in assay [4] was 5.24 (inactive); in assay [10], -0.0421.

For the compound `CC(=O)OC[C@H]1O[C@H](CC=NOC[C@@H](O)COCc2ccco2)C=C[C@@H]1OC(C)=O`, the z-score in assay [1] was -0.13; in assay [2], 0.0523 (inactive); in [3] it was 0.166 (inactive); in assay [5] it was -1.26 (inactive); in [6], 0.178 (inactive); in [7], 0.574 (inactive). Also, the z-score in assay [8] was 0.924 (inactive); in assay [9], 0.396. The composite z-score in assay [4] was -0.554 (inactive); in assay [10], -0.306.

For `C#CCCCON=C1C[C@@H](O)[C@@H](O)[C@@H]2[C@@H]3C(=O)N(C[C@@H]4CCCO4)C(=O)[C@@H]3CC[C@H]12`, the z-score in assay [1] was -0.344; in [2], 0.767 (inactive); in assay [3], -0.448 (inactive); in [5], 0.0001 (inactive); in [6] it was 0.364 (inactive); in [7], -0.145 (inactive). The z-score was 0.212 (inactive) in assay [8] and -0.179 in assay [9]. In addition, the values for the composite z-score in assay [4] and in assay [10] were 0.347 (inactive) and -0.122, respectively.

On to `CO[C@H]1COC(=O)[C@H](C)COC(=O)[C@H](C)NC(=O)CC=C[C@H]1C`, for which the z-score in [1] is 0.377; in assay [2] it was -1.32 (inactive); in [3], 1.13 (inactive); in [5], -0.826 (inactive); in assay [6] it was -0.419 (inactive); in [7], 0.91 (inactive). The z-score in [8] is -0.193 (inactive); in assay [9], 1.03. Besides, the composite z-score in [4] was 0.0315 (inactive); in assay [10] it was -0.0525.
